# In PubChem BioAssay AID686978 (National Center for Advancing Translational Sciences (NCATS), 2013):
# The whole screen tested about 420,000 compounds, of which about 64,000 (15%) were called active. About 27% were inconclusive and are not listed. The list is a sample of the results. Unmarked numbers belong to inactive results. Calls follow the shape of the dose curve; as a rule, active = well fitted inhibition curve with a large enough effect; inconclusive = small, poorly fitted or top-dose-only effect; inactive = flat fitted curve, though single readings scatter.
# Experiment: qHTS for Inhibitors of human tyrosyl-DNA phosphodiesterase 1 (TDP1): qHTS in cells in absence of CPT; also: nearly all actives have a fitted effect of over 55% in size
# Details: DT40 Tdp1-/- hTDP1 cells, no CPT, ATP luminescence, 48 h; activity change, negative = growth inhibition: at 46.2 µM (top of the series)
# How it was run: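 Chicken DT40 Tdp1-/- cells complemented with human TDP1, screened without camptothecin (DMSO vehicle only), 400 cells/well. Compounds pin-transferred, cells incubated at 37 °C for at least 48 hr. Growth read as ATP-dependent luminescence (CellTiter-Glo, 30 min at RT).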
# % is scaled to controls: 0 for no effect and ±100 for the full control effect; potency is read from the fitted curve at half-maximal effect.
Structure (SMILES),"activity change, negative = growth inhibition [%]",Potency
CCCC(=O)Nc1ccc2c(c1)nc(CCNC(=O)c1ccco1)n2C,-9.29,
O=C(CCS(=O)(=O)c1cc(Br)cc2c1N(C(=O)C1CC1)CC2)Nc1ccc(C(F)(F)F)cc1,-6.43,
Nc1nc2[nH]c(=O)c(=O)[nH]c2c(=O)[nH]1,15.7,
CCOc1ncccc1C(=O)N(CC)CC(=O)Nc1ccc(NC(C)=O)cc1,-13.9,
CCCCc1nccn1CCn1ccnc1CCCC,-3.8,
Cc1cccc(C)c1NC(=O)CSc1nnc(-c2ccccc2)n1Cc1ccc2c(c1)OCO2,-17.4,
Cn1nnnc1SCC(=O)NNC(=O)c1ccc(Br)cc1,-2.95,
O=C(NCc1ccccn1)Nc1ccc(F)cc1,3.3,
CCn1c(C(C)C)n[nH]c1=S,-7.52,
C/C(=N\NC(=O)c1ccccc1F)c1ccccn1,,0.517 µM (active)
COc1ccccc1CCC(=O)NNC(=O)c1ccncc1,4.68,
O=C(Cn1cnc2ccccc2c1=O)NNC(=O)c1ccccc1F,6.81,
Cc1ccc(/C([O-])=C(/C(=S)NCc2ccco2)[n+]2ccccc2)cc1[N+](=O)[O-],-13.8,
CCNC(=O)N1CCN(S(=O)(=O)c2ccc3c(c2)OCCCO3)CC1,-11.4,
Cc1ccc(C(C[N+](=O)[O-])c2c(C)cc3ccccn23)cc1 (stereo not drawn),,16.4 µM (active)
CC(=O)NN1C(=O)c2ccccc2NC1c1ccccc1 (stereo not drawn),2.25,
Cc1ccn2c(-c3csc(Nc4ccc(C(=O)O)cc4)n3)c(C)nc2c1,-20.6,
O=c1[nH]c2ccc(S(=O)(=O)N3CCCC3)cc2[nH]1,-28.6,
Cc1ccc(SCC(=O)NNC(=O)c2ccc(S(C)(=O)=O)cc2)cc1,-6.08,
CCSc1nnc(SCC(=O)NNC(=O)c2ccccc2F)s1,-3.12,
CC(O)c1nc2ccccc2n1Cc1ccc([N+](=O)[O-])cc1 (stereo not drawn),9.29,
COc1ccc(OCC(=O)Nc2ccc(NC(=O)c3ccco3)c(C)c2)cc1,0.455,
CCOC(=O)C1C(c2ccc(Cl)cc2)NC(=S)NC1(O)C(F)(F)F (stereo not drawn),-14.7,
COC(=O)Nc1ccc(S(=O)(=O)N(C)CC(F)(F)C(F)F)cc1,-22,
C=CCn1c(=N)n(CC(O)COc2ccc(OC)cc2)c2ccccc21 (stereo not drawn),,20.6 µM (active)
COC(=O)C1=C(C)NC(=S)NC1c1ccc(OCC(=O)N2CC(C)OC(C)C2)c(OC)c1 (stereo not drawn),1.05,

Structure (SMILES),"activity change, negative = growth inhibition [%]",Potency
C=CCn1cnc2scc(-c3ccccc3)c2c1=O,-17.8,
CCc1c(C)nc2c(OC)cccc2c1Cl,-7.5,
Cc1cccc(C)c1-n1nnnc1C1(C)CCC(=O)N1CCOc1ccccc1 (stereo not drawn),-25.8,
COc1ccccc1NC(=O)CCCc1c[nH]c2ccccc12,-21.7,
COc1ccc(C(CNC(=O)c2ccc(S(=O)(=O)Nc3ccccc3C)cc2)N2CCOCC2)cc1 (stereo not drawn),-29.7,
CC(C)c1ccc(NC(=O)COC(=O)c2ccc(CN3CCCC3=O)cc2)cc1,13.6,
O=C(c1ccco1)N1CCN(C(=O)C2CC(c3ccc(F)cc3)=NO2)CC1 (stereo not drawn),8.49,
CCn1c(O)c(N=NC(=O)c2cccc(S(=O)(=O)N3CCCCC3)c2)c2ccccc21,,23.1 µM (active)
CC(C)Cn1c(=O)c2ccccc2n2c(CCC(=O)N3CCN(c4cccc(Cl)c4)CC3)nnc12,,7.31 µM (active)
Cc1ccc(NC(=O)CN(C)C(=O)COC(=O)c2nccnc2N)cc1,-17.6,
C#CCN(C[C@@H]1[C@@H](OC(=O)NC2CC2)[C@@H](OC(=O)NC2CC2)Cn2c(=O)ccc(=O)n21)S(=O)(=O)c1ccc(C)cc1,,14.6 µM (active)
Cc1ccc(S(=O)(=O)N(C)CC(=O)OCC(=O)N2CC(=O)Nc3ccccc32)cc1,-9.32,
Cc1ccccc1-c1nc2cc(NC(=O)c3cccc(OCCC(C)C)c3)ccc2o1,,5.17 µM (active)
O=C(Nc1ccccc1)OCc1cc(-c2ccc(Cl)cc2)on1,-8.65,
O=C1c2ccccc2NC(c2ccccc2O)N1NS(=O)(=O)c1ccccc1 (stereo not drawn),-7.78,
FC(F)(F)c1cccc(Nc2ncnc3ccccc23)c1,,18.4 µM (active)
Cc1ccc(NC(=O)COc2ccc(/C=C3/NC(=O)NC3=O)cc2)cc1,-8.92,
O=C(NCCN1CCOCC1)/C(=C/c1ccc(F)cc1)NC(=O)c1ccccc1,-11.9,
Cc1cc(F)ccc1NC(=O)C(C)n1c2ccccc2c2nc(=O)cc(C)n21 (stereo not drawn),-0.709,
COC(=O)c1ccc(COc2ccc(/C=C/C(=O)c3ccc(OC)c(CSCC(=O)O)c3)cc2OC)cc1,-10.6,
COc1ccc(/C(O)=C2/C(=O)C(=O)N(c3nc(C)c(C)s3)C2c2ccco2)cc1 (stereo not drawn),-16.5,
CCN(C[C@H]1N[C@@](CC)(C(=O)OC)[C@H]2C(=O)N(Cc3ccccc3)C(=O)[C@@H]12)S(=O)(=O)c1ccc(C(F)(F)F)cc1,,18.4 µM (active)
Cc1cccc(N(C)C(=O)c2cc3c(=O)[nH]c4ccc(C)cc4c3s2)c1,,5.17 µM (active)
CCCCn1c(=O)c(C(C)=O)c(O)c2ccccc21,-5.9,
Cc1ccc(CCNC(=O)c2ccc(CS(=O)(=O)Cc3cccc(C)c3)o2)cc1,,18.4 µM (active)
CCN(CC)c1ccc(/C=N/Nc2nc(C)cc(C)n2)c(O)c1,,3.26 µM (active)

Structure (SMILES),"activity change, negative = growth inhibition [%]",Potency
CC(=O)c1nn(-c2ccccc2)c(=Nc2ccccc2)cc1C,-19.2,
Cc1cccc(N2O[C@H]3C=CC2CCCC3)n1,-3.14,
CCOC(=O)Nc1ccc2c(c1)N(C(=O)CCN1CCN(CCO)CC1)c1ccccc1CC2,-1.78,
Cc1ccc2c(c1)N(CC(=O)N1CCCC(C)C1)C(=O)CO2 (stereo not drawn),-15.8,
C[C@H](NC(=O)c1ccccc1)C(=O)OCC(=O)c1c[nH]c2ccccc12,9.44,
Nc1ncnc2c1ncn2[C@@H]1O[C@H](C(=O)N2CCSC2)[C@@H](O)[C@H]1O,-25.8,
Cc1nnc(CN(C)Cc2cn[nH]c2-c2ccc(-c3ccccc3)cc2)o1,-6.06,
CC(c1ccccn1)N(CCN(C)C)C(=S)Nc1ccccc1F (stereo not drawn),-10.4,
O=C(O)C1CCN(c2ncnc3ccc(-c4ccccc4C(F)(F)F)cc23)CC1,2.09,
COC(C(=O)Nc1ccc(C(C)=O)cc1)c1ccccc1 (stereo not drawn),-5.81,
COc1ccc(NC(=O)/C(N=Nc2cccc(S(=O)(=O)Nc3ccc(SC(F)F)cc3)c2)=C(\C)O)cc1,-19.8,
C/C(=N\NC(=S)NCc1ccccc1)c1ccc(Cl)cc1,,18.4 µM (active)
COc1cc2[nH]c(=S)n(Cc3ccc(F)cc3)c(=O)c2cc1OC,-23.7,
COc1ccc([N+](=O)[O-])cc1NC(=O)c1ccc(N(Cc2ccccc2C)S(C)(=O)=O)cc1,-29.8,
Cc1ccc(C(=O)NC(C)c2ccccc2)cc1Br (stereo not drawn),-22.9,
Cc1ccc(NC(=O)CSCC(=O)Nc2sccc2C#N)cc1,1.64,
COc1ccc(C2N=C(N)N=C(N)N2c2ccccc2)cc1OC (stereo not drawn),-13.4,
Cc1ccc(C(=O)Cn2cc([N+](=O)[O-])nc2C)cc1,-14.6,
Cc1cccc(N2C(=O)N3[C@H](c4ccc(F)cc4)[C@@H]4C(=O)N(C5CCCCC5)C(=O)[C@@H]4[C@]3(Cc3ccccc3)C2=O)c1,-7.34,
N#CCSc1nn(-c2ccc(F)cc2)c(=S)s1,-15.7,
CC(=O)N1CCSc2ccc(S(=O)(=O)N3CCC(C)CC3)cc21,,14.6 µM (active)
Cc1cc(C)nc(/N=C2\NC(=O)CC(C(=O)O)N2c2ccc(Cl)cc2Cl)n1 (stereo not drawn),1.51,
Cc1c(C(=O)NCC2CC2)sc(=O)n1Cc1cccc(F)c1,-6,
COCCNc1ncnc2c1ncn2[C@H]1CN(CCN2CCOCC2)C[C@@H](CO)O1,-0.749,
CCCCn1c(N)c(N(CCOC)C(=O)CSCC(=O)Nc2cccc(C)c2)c(=O)[nH]c1=O,-0.682,
Cc1csc(=Nc2ccccc2)n1CCO,7.06,

Structure (SMILES),"activity change, negative = growth inhibition [%]",Potency
COCCCN1C(=O)c2ccc(C(=O)Nc3ccc(OC)cc3OC)cc2C1=O,3.04,
Cc1nc2nc3c(cn2n1)C(=O)CC(c1ccccc1)C3 (stereo not drawn),-25.6,
CC(C)c1c(C(=O)N/N=C/c2ccccc2C(=O)O)nnn1-c1nonc1N,-0.811,
Cc1cccc(OCCSc2nc3ccc(NC(=O)COc4ccccc4C)cc3s2)c1,-16.9,
CC(NC(=O)c1ccc(Cl)cc1)C(=O)N1CCCCC1 (stereo not drawn),-9.8,
COc1ccc(OC)c(-n2cc3c(=O)n(C)c(=O)n(C)c3c2)c1,,14.6 µM (active)
Cc1ccc(CN2CCN(Cc3cccc(C)n3)CC2CCO)cc1 (stereo not drawn),-6.22,
COc1ccc(C(=O)Nc2c(N)nc(SCC(=O)N3CCC(C)CC3)[nH]c2=O)cc1OC,2.88,
CCCCn1c(N)c(N(CC)C(=O)c2ccc(N(C)S(=O)(=O)c3ccc(C)cc3)cc2)c(=O)[nH]c1=O,-0.183,
O=C(O)C1CC(=O)N(Cc2cccnc2)C1 (stereo not drawn),-0.56,
Cc1ccc(CSCC2Nc3ccc(C(=O)N4CCN(c5ccc(F)cc5)CC4)cc3NC2=O)cc1 (stereo not drawn),,16.4 µM (active)
Cc1occc1-c1nnc(SCC(=O)NC2CCCCC2)o1,-27.7,
Brc1nc2ncnc(NCc3ccco3)c2[nH]1,-25.7,
Cc1cccc(NC(=O)c2ccc3nsnc3c2)c1C,-27.4,
CN1C(=O)CC(N2CCN(c3ccccn3)CC2)C1=O (stereo not drawn),-6.92,
Cc1cc(C)c2[nH]c(=O)c(C(c3nnnn3Cc3ccc4c(c3)OCO4)N3CCCC3)cc2c1 (stereo not drawn),,2.31 µM (active)
CC(=O)Nc1ccc(NS(=O)(=O)c2cc(C)sc2C)cc1,-18.7,
Cc1ccc(C(=O)NNC(=O)c2ccc3c(c2)OCCO3)cc1,20.7,
O=C(CS(=O)(=O)Cc1ccccc1)Nc1cccnc1,-9.09,
Cc1ccc(NC(=O)CN(C)S(=O)(=O)c2cnc[nH]2)cc1C,-7.33,
CCc1ccc(NC(=O)c2ccc(Cn3cc([N+](=O)[O-])cn3)cc2)cc1,-14.7,
N#CCSc1nc2ccc(N3CCOCC3)cc2c(=O)n1CCc1ccccc1,,20.6 µM (active)
CCOc1ccc(/C(O)=C2/C(=O)C(=O)N(Cc3cccnc3)C2c2ccc(N(C)C)cc2)c(C)c1 (stereo not drawn),0.155,
C/C=C/NNC(=O)Cc1ccc(OC)cc1,,5.62 µM (active)
CC(=O)Nc1cccc(Nc2nc(-c3cccs3)nc3ccccc23)c1,,8.2 µM (active)
